# Many of the other results were omitted from the sample, so hits are more common in it than they were.
# ST2 IL33 inh – IL1RL1 inhibition; Q01638; AlphaLISA ST2-Fc/biotin-IL-33 interaction, 1 h; inhibition, % for hits at 17 µM; actives 2.3% (n = 78,000); in the data active means inhibition above about 30%
# Target sequence (Q01638 whole entry, looked up): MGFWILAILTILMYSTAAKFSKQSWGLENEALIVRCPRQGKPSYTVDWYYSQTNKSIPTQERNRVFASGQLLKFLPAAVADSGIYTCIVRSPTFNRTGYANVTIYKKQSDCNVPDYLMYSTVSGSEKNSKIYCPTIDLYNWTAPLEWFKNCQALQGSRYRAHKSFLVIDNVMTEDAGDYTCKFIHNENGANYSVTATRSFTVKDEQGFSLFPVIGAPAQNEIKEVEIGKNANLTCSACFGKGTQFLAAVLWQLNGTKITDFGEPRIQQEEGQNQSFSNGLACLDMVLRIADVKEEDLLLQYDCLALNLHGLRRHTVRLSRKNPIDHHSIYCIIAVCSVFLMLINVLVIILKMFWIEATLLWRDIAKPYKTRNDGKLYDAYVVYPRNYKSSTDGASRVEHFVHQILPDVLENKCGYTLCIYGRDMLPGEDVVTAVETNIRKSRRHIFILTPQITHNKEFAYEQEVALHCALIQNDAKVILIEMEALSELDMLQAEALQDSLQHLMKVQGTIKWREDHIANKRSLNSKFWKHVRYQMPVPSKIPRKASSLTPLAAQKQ
# Numbers stand for hits; – = inactive.
SMILES,ST2 IL33 inh
COc1ccc(C(=O)Nc2cccc(NC(=O)c3ccccc3Cl)c2)cc1[N+](=O)[O-],–
CC(=O)n1cc(C(C[N+](=O)[O-])SCc2ccccc2)c2ccccc21 (stereo not given),41%
CSc1nc2c(c(=O)[nH]1)C(c1cccs1)C1=C(CC(C)(C)CC1=O)N2 (stereo not given),–
CCC(=O)N1CCN(c2ccc(F)cc2[N+](=O)[O-])CC1,–
N=C1S/C(=C/c2ccc(-c3ccccc3[N+](=O)[O-])o2)C(=O)N1c1nonc1N,–
Cc1cccc(NC(=O)C(C)N(c2ccccc2)S(C)(=O)=O)c1 (stereo not given),–
COc1ccc(C2CC(=O)NC(SC)=C2C#N)cc1OCc1ccccc1 (stereo not given),–
Cc1cccc(C(=O)Nc2ccc(Cl)c(C(N)=O)c2)c1,–
COc1ccc(C2C3=C(CC(C)(C)CC3=O)Nc3nc(SCc4ccccc4)nn32)cc1 (stereo not given),–
Cc1cc(C)n(-c2ccc3cccc([N+](=O)[O-])c3n2)n1,–
CCOc1ccccc1Nc1cc(C)nc2ccc(OC)cc12,–
CN(CC1CCCO1)c1nc(-c2ccc([N+](=O)[O-])cc2)cs1 (stereo not given),54%
CCN1C(=O)c2cccc3c(S(=O)(=O)N(CCO)CCO)ccc1c23,–
Cc1nn(CC(=O)N(C)C(C)Cc2ccccn2)cc1Cl (stereo not given),–
CCOC(=O)CC1CCCCN1C(=O)Nc1cccc(SC)c1 (stereo not given),–
CC(C)c1cc(C(=O)NC(Cn2ccnc2)C(C)C)nc2ncnn12 (stereo not given),30%
CCCCN(CC)S(=O)(=O)c1ccc2[nH]c(=O)cc(C(=O)NCc3cccs3)c2c1,–
CCOC(=O)N1CCN(C2CCCN(C3CCN(c4ccc(OC)cc4)CC3)C2)CC1 (stereo not given),–
COc1ccc(-c2cc(-c3ccccc3)nc(=O)[nH]2)cc1,–
COc1ccc(N=c2scc(-c3ccc4c(c3)OCCO4)n2CCO)cc1,32.0%
CC(c1ccncn1)N(C)Cc1cn(C)nc1-c1ccc(C2CCCCC2)cc1 (stereo not given),–
Cc1ccc(C)c(-c2csc(Nc3ccc(F)cc3)n2)c1,–
CC1CCN(Cc2cc([N+](=O)[O-])c(O)c3ncccc23)CC1,–
COc1ccccc1-n1cc(-c2ccnc(NCCc3nccs3)n2)cn1,–
OC1CCCN(c2ncccc2CNC2CCSCC2)C1 (stereo not given),–
SMILES,ST2 IL33 inh
CC(=O)Oc1ccc(N2C(=O)C3C4c5ccccc5C(C)(c5ccccc54)C3C2=O)cc1 (stereo not given),–
CNS(=O)(=O)c1ccc(Sc2ccc(S(=O)(=O)NC)cc2)cc1,–
CCc1ccccc1NC1=NC2CS(=O)(=O)CC2S1 (stereo not given),–
Cc1ccc(C(=O)Nc2ccc(S(=O)(=O)Nc3ncccn3)cc2)o1,–
COc1ccc(-c2ccc[nH]2)cc1,42%
CC1=C(C(=O)Nc2ccc(C)cc2C)C(c2ccc(Br)cc2)n2nnnc2N1 (stereo not given),–
CC1=NN(c2ccc(Cl)c(C(=O)O)c2)C(=O)/C1=C\c1ccc(Cl)cc1,48%
O=S(=O)(c1ccc2c(c1)OCCO2)N1CCC(n2cnc3cccnc32)CC1,98%
O=C(NCCCN1CCCCC1)c1cc(=O)[nH]c2ccc(S(=O)(=O)N3CCCC3)cc12,–
CCN(CC)c1ccc(NC(=O)c2cnccn2)cc1,56.0%
O=C1C2CC=CCC2C(=O)N1c1ccc(F)cc1Cl (stereo not given),–
O=C(O)C[C@@H]1CCN(C(=O)c2ccccc2)C[C@@H]1CCN1CCN(c2cccc(C(F)(F)F)c2)CC1,–
Cc1nc2c(ccc3nc(NC(=O)c4cccc(Br)c4)sc32)s1,–
CCc1nnc(CNc2nc(-c3ccccc3)nc3c2CCNC3)s1,–
Cc1nc(C(=O)N2CCC3(CCCN(CC4CCC4)C3=O)C2)cs1 (stereo not given),–
CCN1CCN(Cc2c(C)[nH]c3c(C)cc(C)cc3c2=O)CC1,–
O=S(=O)(NCc1nc2cccnc2n1Cc1ccccc1)c1ccc(F)c(Cl)c1,–
CCN1CCN(C(=O)CCC2CCN(C(=O)C3CCN(C(=O)N(C)C)CC3)CC2)CC1,–
O=C1C2C3c4ccccc4C(c4ccccc43)C2C(=O)N1c1ccc2c(c1)OCO2 (stereo not given),–
O=C(C1CCN(c2nc(-c3ccccc3)nc3c2CCC3)CC1)N1CCc2ccccc2C1,–
CSc1ncc(CN(C)C(C)c2cccnc2)cn1 (stereo not given),–
C=CCOc1ccc(C(=O)N2CCOCC2)cc1,31%
O=C1Nc2ccc(Br)cc2C(=O)N2CCN(C(=O)c3ccccc3)C[C@H]12,–
COc1cc(NC(=O)C(Cl)(Cl)Cl)ccc1NC(=O)c1cc2ccccc2o1,–
CSC1=N/C(=C\c2ccccc2OCc2ccccc2)C(=O)S1,64%
SMILES,ST2 IL33 inh
Cc1cc(Br)c(S(=O)(=O)N2CCN(c3ccccc3)CC2)cc1C,–
COCc1nc(NC(C)CCc2ccco2)c2cnn(C)c2n1 (stereo not given),–
OC1CCN(Cc2ccc(Br)cc2)CC1,–
COc1cccc(/C=C2/C=C(c3cc(OC)ccc3OC)OC2=O)c1,42%
Cc1cc(NC(=O)c2ccc(S(=O)(=O)N3CC(C)CC(C)C3)cc2)no1 (stereo not given),–
COc1ccccc1NC1=CC(=NS(=O)(=O)c2ccc(C)cc2)c2ccccc2C1=O,94.0%
CC(C)(C)CN1CC(NC(=O)Cc2ccc(O)c(Cl)c2)CC1=O (stereo not given),–
CC1=NN(c2ccc(Cl)c(C(=O)O)c2)C(=O)/C1=C\c1ccc(OCc2ccccc2)cc1,–
COc1ccccc1/C=C1/C(=O)NN(c2ccc(C)c(Cl)c2)C1=O,–
Cc1cnc(CNC(=O)CC23CC4CC(CC(C4)C2)C3)cn1,–
Cc1ccc(S(=O)(=O)N=C2C=C(Nc3cccc(C(=O)O)c3)C(=O)c3ccccc32)c(C)c1,48%
COc1ccc(-c2cn3ccccc3n2)cc1F,–
Cc1cc(C)nc(NC(=O)c2ccccc2F)c1,30%
O=C(Cc1cccnc1)N1CCCC(Nc2ccc(F)c(F)c2)C1 (stereo not given),–
Cc1ccccc1NC(=O)c1cncc(Br)c1,–
COc1cccc(NC(=O)C(=O)NCc2ccc(C)cc2)c1,–
CCn1c(C2CCN(Cc3ccc(OC)c(COC)c3)CC2)n[nH]c1=O,–
CN(C(=O)c1cnc(N2CCN(c3ccccn3)CC2)c2ccccc12)c1ccc(Cl)cc1,–
CCC(C)OC(=O)C1=C(C)NC2=C(C(=O)C(C(=O)OC)C(C)C2)C1c1ccc2c(c1)OCO2 (stereo not given),–
C=CCC1(CC=C)CCCN1C(=O)CC(=O)Nc1ccc(C)cc1C,–
CNCC(=O)NC1CCCN(C(=O)c2cccs2)C1 (stereo not given),–
O=C(CSc1nc2c([nH]c3ccccc32)c(=O)n1-c1cccc(Cl)c1)N1CCOCC1,35%

# Bioassay records: PubChem BioAssay, Paczesny and Yang Labs, IUPUI and University of Michigan
